Measured values from PubChem BioAssay (NCI).
The panel holds about 79,000 compounds, 15% with a hit somewhere; the sample as a whole holds those more often. The source made the active and inactive calls. Rule as the data show it: active = growth inhibition above about 70%; inactive = the rest.

Legend:
[1] = NCI Yeast Anticancer Drug Screen. Data for the rad52 strain (AID 147);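 also: 0% = growth of vehicle-treated control cultures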; conditions: S. cerevisiae rad52 mutant growth inhibition, stronger effect = higher value
Procedure, shortened: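 Inhibition of yeast growth, referenced to vehicle controls, was the measured output for a strain with defective DNA damage repair.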

[2] = NCI Yeast Anticancer Drug Screen. Data for the wt1 strain (AID 149);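 also: 0% = growth of vehicle-treated wt1 cultures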; conditions: S. cerevisiae wt1 strain (SPY 50644) growth inhibition, stronger effect = higher value
Procedure, shortened: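 Growth inhibition read against vehicle controls after compound exposure of the wt1 yeast strain.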

[3] = NCI Yeast Anticancer Drug Screen. Data for the rad50EPP+ strain (AID 151);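 also: 0% = growth of vehicle-treated control cultures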; conditions: S. cerevisiae rad50 mutant strain, stronger effect = higher value
Procedure, shortened: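 Genetically defined yeast (rad50EPP+, DNA damage repair alteration) is grown with compound, and inhibition of growth is expressed relative to vehicle-treated controls.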

[4] = NCI Yeast Anticancer Drug Screen. Data for the mgt1 strain (AID 153); conditions: S. cerevisiae mgt1 mutant growth inhibition, stronger effect = higher value
Procedure, shortened: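 In the mgt1 strain, test compounds were added and growth inhibition was determined relative to vehicle-treated controls.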

[5] = NCI Yeast Anticancer Drug Screen. Data for the rad50 strain (AID 155);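 also: 0% = growth of vehicle-only cultures of the same strain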; conditions: S. cerevisiae rad50 strain growth inhibition, stronger effect = higher value
Procedure, shortened: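 Readout: growth inhibition relative to vehicle-treated cultures. Compound exposure was carried out in a genetically defined yeast strain deficient in DNA damage repair.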

[6] = NCI Yeast Anticancer Drug Screen. Data for the mec2-1 strain (AID 157); conditions: S. cerevisiae mec2-1 strain, stronger effect = higher value
Procedure, shortened: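 Each compound was tested on mec2-1 yeast, a strain altered in DNA damage repair or cell cycle control. Growth inhibition is reported relative to vehicle.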

[7] = NCI Yeast Anticancer Drug Screen. Data for the rad14 strain (AID 159);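 also: 0% = growth of vehicle-treated control cultures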; conditions: S. cerevisiae rad14 strain growth inhibition, stronger effect = higher value
Procedure, shortened: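 Growth inhibition vs vehicle controls; genetically altered yeast strain (DNA damage repair defect) treated with test compounds.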

[8] = NCI Yeast Anticancer Drug Screen. Data for the sgs1 mgt1 strain (AID 161);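 also: 0% = growth of cultures given vehicle only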; conditions: S. cerevisiae sgs1 mgt1 strain, stronger effect = higher value
Procedure, shortened: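 Inhibition of yeast growth, normalised to vehicle-treated controls, is reported for a strain bearing genetic alterations in DNA damage repair.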

[9] = NCI Yeast Anticancer Drug Screen. Data for the CLN2oe strain (AID 163);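 also: 0% = growth of vehicle-only control cultures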; conditions: S. cerevisiae CLN2oe strain, stronger effect = higher value
Procedure, shortened: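 First, the altered yeast strain was treated with each compound; second, its growth was measured; finally, inhibition was derived by comparison with vehicle controls.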

[10] = NCI Yeast Anticancer Drug Screen. Data for the cln2 rad14 strain (AID 165);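 also: 0% = growth equal to vehicle treated cultures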; conditions: S. cerevisiae cln2 rad14 strain, stronger effect = higher value
Procedure, shortened: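 Test compounds were added to cln2 rad14 yeast cultures; inhibition of growth was then determined by comparison with vehicle treatment.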

[11] = NCI Yeast Anticancer Drug Screen. Data for the bub3 strain (AID 167); conditions: S. cerevisiae bub3 mutant strain, stronger effect = higher value
Procedure, shortened: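 Readout: yeast growth inhibition, expressed relative to vehicle-only wells. The test organism is a mutant strain from a panel with lesions in DNA repair or checkpoint genes.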

[12] = NCI Yeast Anticancer Drug Screen. Data for the wt2 strain (AID 169);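 also: 0% = growth of vehicle-treated yeast cultures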; conditions: S. cerevisiae wt2 strain growth inhibition, stronger effect = higher value
Procedure, shortened: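 The panel's yeast strains carry defined changes in DNA repair or cell cycle genes. Each strain is grown with compound, and growth loss is scored relative to vehicle.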

[13] = NCI Yeast Anticancer Drug Screen. Data for the mlh1 strain (AID 171);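 also: 0% = growth of vehicle-treated control cultures of the same strain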; conditions: S. cerevisiae mlh1 strain growth inhibition, stronger effect = higher value
Procedure, shortened: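 Inhibition values reflect reduced yeast growth in the presence of compound, referenced to vehicle controls, using a strain chosen for its alteration in DNA repair or cell cycle control.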

[14] = NCI Yeast Anticancer Drug Screen. Data for the sgs1 strain (AID 173);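 also: 0% = growth of vehicle-only control cultures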; conditions: S. cerevisiae sgs1 mutant, stronger effect = higher value
Procedure, shortened: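 Vehicle-treated cultures served as reference for growth inhibition of a yeast strain altered in DNA damage repair or cell cycle control after compound exposure.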

[15] = NCI Yeast Anticancer Drug Screen. Data for the mlh1 rad18 strain (AID 175); conditions: S. cerevisiae mlh1 rad18 strain growth inhibition, stronger effect = higher value
Procedure, shortened: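 Inhibition values reflect reduced growth of mutant yeast versus vehicle-treated controls following compound exposure; the mutations affect DNA damage repair.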

[16] = NCI Yeast Anticancer Drug Screen. Data for the rad18 strain (AID 177); conditions: S. cerevisiae rad18 mutant growth inhibition, stronger effect = higher value
Procedure, shortened: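 Steps: expose repair-mutant yeast to compound; measure growth; express as inhibition relative to vehicle control.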

[17] = at 5.0 µM (retest, dose inferred, filed as 0.5)
[18] = at 50.0 µM (retest, dose inferred, filed as 5.0)

Measured: growth inhibition

CC(C(=O)N1C(=O)N(C(=O)C(C)C(O)c2ccccc2)C2CCCCC21)C(O)c1ccccc1 (stereo unspecified)
inactive: [1]; at 1.2 µM 5% | [1]; at 3.7 µM 8% | [1]; at 11.0 µM 11% | [1]; at 33.0 µM 11% | [1]; at 100.0 µM 19% | [2]; at 1.2 µM 2% | [2]; at 3.7 µM -1% | [2]; at 11.0 µM 7% | [2]; at 33.0 µM 3% | [2]; at 100.0 µM 12% | [3]; at 1.2 µM 0% | [3]; at 3.7 µM -3% | [3]; at 11.0 µM 0% | [3]; at 33.0 µM 2% | [3]; at 100.0 µM 3% | [4]; at 1.2 µM -4% | [4]; at 3.7 µM 0% | [4]; at 11.0 µM 1% | [4]; at 33.0 µM 1% | [4]; at 100.0 µM 29% | [5]; at 1.2 µM 0% | [5]; at 3.7 µM -9% | [5]; [17] -5% | [5]; at 11.0 µM -7% | [5]; at 33.0 µM 16% | [5]; [18] 8% | [5]; at 100.0 µM 20% | [6]; at 1.2 µM 3% | [6]; at 3.7 µM 1% | [6]; [17] -7% | [6]; at 11.0 µM 2% | [6]; at 33.0 µM 14% | [6]; [18] -2% | [6]; at 100.0 µM 24% | [7]; at 1.2 µM 2% | [7]; at 3.7 µM 1% | [7]; at 11.0 µM 4% | [7]; at 33.0 µM 9% | [7]; at 100.0 µM 20% | [8]; [17] -7% | [8]; [18] 11% | [9]; at 1.2 µM 1% | [9]; at 3.7 µM -2% | [9]; at 11.0 µM 4% | [9]; at 33.0 µM 11% | [9]; at 100.0 µM 15% | [10]; [18] 14% | [11]; at 1.2 µM -2% | [11]; at 3.7 µM -1% | [11]; [17] -13% | [11]; at 11.0 µM -2% | [11]; at 33.0 µM 1% | [11]; [18] -9% | [11]; at 100.0 µM 4% | [12]; at 1.2 µM -2% | [12]; at 3.7 µM -1% | [12]; at 11.0 µM 1% | [12]; at 33.0 µM 7% | [12]; at 100.0 µM 29% | [13]; at 1.2 µM 0% | [13]; at 3.7 µM 0% | [13]; at 11.0 µM 1% | [13]; at 33.0 µM 11% | [13]; at 100.0 µM 26% | [14]; at 1.2 µM 2% | [14]; at 3.7 µM 2% | [14]; at 11.0 µM 0% | [14]; at 33.0 µM 23% | [14]; at 100.0 µM 46% | [15]; [17] 2% | [15]; [18] 1% | [16]; at 1.2 µM 2% | [16]; at 3.7 µM 4% | [16]; at 11.0 µM 5% | [16]; at 33.0 µM 20% | [16]; at 100.0 µM 27%
active: [5]; at 50.0 µM 97.1% | [6]; at 50.0 µM 97.2% | [8]; at 50.0 µM 97.5% | [10]; [17] 87% | [10]; at 50.0 µM 96.5% | [11]; at 50.0 µM 97.8% | [15]; at 50.0 µM 97.2%

O=C(CCSC1=NCCCN1)c1ccc(F)cc1
active: [1]; at 100.0 µM 99% | [2]; at 100.0 µM 98% | [3]; at 100.0 µM 98% | [4]; at 100.0 µM 99% | [5]; at 100.0 µM 96% | [6]; [18] 75% | [6]; at 50.0 µM 94.3% | [6]; at 100.0 µM 100% | [7]; at 100.0 µM 99% | [8]; [18] 93% | [8]; at 50.0 µM 91% | [9]; at 100.0 µM 98% | [11]; [18] 79% | [11]; at 50.0 µM 91.2% | [12]; at 100.0 µM 99% | [13]; at 100.0 µM 98% | [14]; at 100.0 µM 99%
inactive: [1]; at 1.2 µM -38% | [1]; at 3.7 µM -55% | [1]; at 11.0 µM -53% | [1]; at 33.0 µM 58% | [2]; at 1.2 µM -43% | [2]; at 3.7 µM -61% | [2]; at 11.0 µM -101% | [2]; at 33.0 µM 15% | [3]; at 1.2 µM -75% | [3]; at 3.7 µM -100% | [3]; at 11.0 µM -54% | [3]; at 33.0 µM 37% | [4]; at 1.2 µM -59% | [4]; at 3.7 µM -59% | [4]; at 11.0 µM -52% | [4]; at 33.0 µM -3% | [5]; at 1.2 µM -21% | [5]; at 3.7 µM -40% | [5]; [17] 24% | [5]; at 11.0 µM -34% | [5]; at 33.0 µM -34% | [5]; [18] 69% | [5]; at 50.0 µM 4.9% | [6]; at 1.2 µM -15% | [6]; at 3.7 µM 3% | [6]; [17] 17% | [6]; at 11.0 µM -52% | [6]; at 33.0 µM 55% | [7]; at 1.2 µM -19% | [7]; at 3.7 µM -50% | [7]; at 11.0 µM -54% | [7]; at 33.0 µM 23% | [8]; [17] 6% | [9]; at 1.2 µM -6% | [9]; at 3.7 µM -7% | [9]; at 11.0 µM -24% | [9]; at 33.0 µM 14% | [10]; [17] -3% | [10]; [18] 13% | [10]; at 50.0 µM 25.6% | [11]; at 1.2 µM -22% | [11]; at 3.7 µM -17% | [11]; [17] 12% | [11]; at 11.0 µM -23% | [11]; at 33.0 µM -26% | [11]; at 100.0 µM 68% | [12]; at 1.2 µM -12% | [12]; at 3.7 µM -13% | [12]; at 11.0 µM -5% | [12]; at 33.0 µM 34% | [13]; at 1.2 µM -32% | [13]; at 3.7 µM -73% | [13]; at 11.0 µM -23% | [13]; at 33.0 µM -13% | [14]; at 1.2 µM -41% | [14]; at 3.7 µM -52% | [14]; at 11.0 µM -58% | [14]; at 33.0 µM -29% | [15]; [17] 24% | [15]; [18] 48% | [15]; at 50.0 µM 14.9%
